This note sets out measurements from ChEMBL document CHEMBL4513216, “Probing the Open Global Health Chemical Diversity Library for Multistage-Active Starting Points for Next-Generation Antimalarials” (ACS Infect Dis, 2020).

SMILES strings stand for the structures. Out of some 69,000 compounds screened, about 8,600 (12%) showed an effect of 50% or more. Shown is part of a subset that was picked to be rich in strong results.

The assay concerns Plasmodium berghei. The assay can be described thus: Screen against P. berghei liver stage (PbLuc), transformed with Luciferase, at 10uM. In kind it is functional, HepG2. The note with it: tested at 10 uM.
`CCC(=O)NC1CCCN(Cc2ccc(-n3ccnc3)cc2)C1` (centres undefined): the INHIBITION is listed as 41.5%.
`COCc1ccccc1C(=O)N(C)Cc1ncc(C)c(OC)c1C`: the INHIBITION is 50.1%.
As for `CCCc1nnsc1C(=O)N1CCN(CC(O)C2CC2)CC1` (centres undefined), the INHIBITION is recorded as 37.4%.
Consider `CCN(C(=O)CN1CCCC1c1c(C)nn(C)c1OC)C1CC1` (centres undefined), for which the INHIBITION worked out at -23.3%.
Take `Cn1ccnc1CN1CCC2(CC1)COC2`: the INHIBITION is 61.3%.
In the case of `Cc1nc(C2CCCNC2)cc(N(C)CCc2ccccc2)n1` (centres undefined), the INHIBITION turned out to be -16.5%.
For the molecule `O=C([C@H]1C[C@H]2OCC[C@H]2N(C(=O)c2ccncc2)C1)N1CCCC1`, the INHIBITION is -23.8%.
The value for `NC(=O)C1CCN(C(=O)NCCOc2ccc3c(c2)CCC3)CC1` was 5.45%.
For the molecule `Cc1n[nH]c(C)c1CCC(=O)NCC1CCCN(C2CCCC2)C1` (centres undefined), the INHIBITION amounted to 38.6%.
As for `CCOCC1CN(Cc2ccc(F)cc2)Cc2nn(CC3CC3)cc21` (centres undefined), the INHIBITION is 5.96%.
For the molecule `Cc1nn(C)cc1C(=O)N1C[C@@H]2CC[C@H]1CN(S(=O)(=O)N(C)C)C2`, the INHIBITION came to -109%.
`CN(C)C(=O)Cn1cc(C(=O)NCCc2cccc(Cl)c2Cl)nn1`: the INHIBITION is -8.4%.
In the case of `COc1ccccc1C1=NOC(CC2(C(=O)NC(C)C)CCOCC2)C1` (centres undefined), the INHIBITION is recorded as -29.8%.
To `NC(=O)CN(Cc1ncc(-c2ccccc2)o1)C1CCCC1` belongs -32%.
Regarding `CC(C)NC(=O)c1cnc(Sc2nccn2C)c(Cl)c1`, the INHIBITION is listed as 62.8%.
In the case of `CC(C)N1CCC(C(=O)N2CCC(C(O)c3nccn3C)CC2)CC1` (centres undefined), the INHIBITION is recorded as 9.41%.
Take `Cc1[nH]c2c(C)ccc(C)c2c1CC(=O)NCC(O)c1cccnc1` (centres undefined): the INHIBITION was 76.5%.
Regarding `CCN(C)S(=O)(=O)NCC1CCCN(Cc2ccccc2F)C1` (centres undefined), the INHIBITION is listed as 1.74%.
Consider `CC(C)C(NC(=O)Cn1nc2c(cc1=O)CCCC2)C(=O)O` (centres undefined), for which the INHIBITION is reported as -0.621%.
To `CCCN(C)CCC(=O)N1CCCC1Cn1cccn1` (centres undefined) belongs -15.5%.
In the case of `NS(=O)(=O)N1CCc2ccc(NC(=O)CC(F)(F)F)cc21`, the INHIBITION is 63.3%.
On to `Cc1ccccc1C(C(=O)N(C)CCc1cn[nH]c1)N(C)C` (centres undefined), for which the INHIBITION worked out at 54.4%.
For `Cc1cnn(CC2CCCN2Cc2noc(C)n2)c1` (centres undefined), the INHIBITION was determined as 9.14%.
To `Cc1nc(C)n(CC(=O)N2CCCC(c3nc(C)n4c(C)csc34)C2)n1` (centres undefined) belongs 8.12%.
Take `c1ccc(CN2CCN(Cc3cnc(C4CCCCO4)nc3)CC2)cc1` (centres undefined): the INHIBITION was 10.9%.
Consider `CS(=O)(=O)N[C@@H]1CCN(Cc2ccncc2)[C@H]1Cc1cccnc1`, for which the INHIBITION is given as 4.27%.
The value for `O=C(Cc1cc(-c2ccc3c(c2)OCO3)on1)NC1CCCC1` was 14.6%.
The value for `COCCN(Cc1ccccn1)C(=O)CC1OCCc2ccccc21` (centres undefined) was 10.9%.
The value for `CC(=O)NCCC1CCCCN1S(=O)(=O)c1ccc2ccccc2c1` (centres undefined) was 29%; that for `COc1ccc(CNCc2ccnc(N3CCCC3)c2)c(OC)c1` was 41.45%.
`Cc1ccc(C2CCCCCN2Cc2cn(C)nc2C)s1` (centres undefined): the INHIBITION came out at 27.6%.
The value for `COc1cccc(Cc2nc3c([nH]2)CC(C)(C)CNC3=O)c1OC` was 55.5%; that for `CCn1cnnc1CNC(=O)Cc1ccc2c(c1)OCCO2` was 1.78%.
For `CC(C)c1cc(NCC(C)N2CCCC2)n2nccc2n1` (centres undefined), the INHIBITION turned out to be 65.1%.
To `O=C(CCc1cccnc1)N1CCCCC1c1ccn2ccnc2n1` (centres undefined) belongs 45.6%; to `CCCN1CCCC2(CCN(c3nc(C)nc4ccsc34)C2)C1=O` (centres undefined), 76.5%.
With `COCCN1C(=O)CO[C@H]2CN(Cc3ccccc3OC)C[C@H]21`, the INHIBITION is given as -17.2%.
For `Cc1ccc(NC2CCN(C(=O)CCc3cscn3)CC2)nn1`, the INHIBITION was 7.12%.
As to `CCNC(=O)c1cccc(CNC(=O)c2cnc(C(C)(C)C)s2)c1`, the INHIBITION worked out at -6.94%.
On to `N#CCCN1CCN(S(=O)(=O)c2ccc(Cl)s2)CC1`, for which the INHIBITION amounted to 42%.
`CCOc1ccc(C(=O)NCc2ccnc(N3CCN(C)CC3)c2)cn1`: the INHIBITION worked out at 14%.
In the case of `CCS(=O)(=O)N1CCC2(CC(=O)N(c3cnn(C)c3)C2)C1` (centres undefined), the INHIBITION was -13.7%.
Turning to `Cc1cccc(C(=O)Nc2ccc(OC3CCN(C)CC3)cc2)c1`, the INHIBITION is given as 63.5%.
As to `Cc1ccc(-c2ncc(C(=O)NCCNC(=O)C3CC3)s2)c(C)c1`, the INHIBITION was -91.8%.
As for `CNc1cc(C2CN(Cc3csc(C)n3)CCO2)nc(C)n1` (centres undefined), the INHIBITION was 41.2%.
The value for `N#Cc1ccc(NCc2cc3n(n2)CCCN(C(=O)C2CCC2)C3)nc1` was 14.6%; that for `Cn1cc(CN2CCC3(CCCCN3S(C)(=O)=O)CC2)cn1` was 27.6%.
For the molecule `OC1CN(Cc2cccc(N3CCOCC3)c2)Cc2ccccc21` (centres undefined), the INHIBITION stood at 28.7%.
For the molecule `COc1cccc(S(=O)(=O)CCN2CCCCC2)c1`, the INHIBITION was found to be -11.1%.
In the case of `CC1CCCCN1C(=O)c1n[nH]c(=O)c2ccccc12` (centres undefined), the INHIBITION is reported as 60.2%.
On to `CN(C)CCN1CCOCC2(CCN(Cc3ccc[nH]3)CC2)C1`, for which the INHIBITION was -7.94%.
For `CCCN(C)CC1CCN(c2ncc(Br)cn2)C1` (centres undefined), the INHIBITION was determined as 68%.
As for `Cc1nc(NC2(CN3CCCCC3)CCCCC2)c2cnn(C)c2n1`, the INHIBITION stood at 40.5%.
Take `N#Cc1cccnc1N1CCC(C2CCCCCN2C(=O)C2CC2)CC1` (centres undefined): the INHIBITION is listed as -1.3%.
`COc1ccc(C(C)(C)C)cc1CN1CCn2c(CO)nnc2C1`: the INHIBITION stood at 48.4%.
With `COc1c(CNC2CCc3ccccc32)c(C(C)C)nn1C` (centres undefined), the INHIBITION came out at 11.2%.
For the molecule `COCCCn1cnnc1CNc1cc(C)nc2ccnn12`, the INHIBITION was 27.9%.
Regarding `CC(C)NC(=O)C[C@@H]1CCNC[C@@H]1Cc1cc(-c2ccccn2)on1`, the INHIBITION is on record as -14.2%.
Consider `Cc1nc(CN2CCN(C(=O)Cc3cccc(Cl)c3)CC2)no1`, for which the INHIBITION is -2.04%.
As for `Cc1csc(CN2CC[C@H]3C[C@@H](c4noc(C)n4)O[C@@H]3C2)n1`, the INHIBITION is 29%.
In the case of `Cc1ccc(-n2cnc(Cl)c2CO)cc1`, the INHIBITION is listed as 40.9%.
With `Fc1ccccc1CN1C[C@@H]2OCCN(c3ncccn3)[C@@H]2C1`, the INHIBITION came out at 42.7%.
To `OCC1CCCN1c1cc(NCc2ccsc2)ncn1` (centres undefined) belongs 43.2%; to `N#Cc1nc(COc2ccc3c(c2)OCO3)oc1NC1CCCCC1`, 72.1%.
With `COc1ccc(OC)c(C2CCN(C(=O)CCc3n[nH]c(N)n3)C2)c1` (centres undefined), the INHIBITION was -24%.
Turning to `COc1cc(CN2C[C@@H]3CNC(=O)[C@H](C)[C@@H]3C2)cc(OC)c1`, the INHIBITION was found to be -24.5%.
For `CN1CCC2(COCc3cnc(-c4ccccc4)nc32)C1` (centres undefined), the INHIBITION is -6.97%.
With `CCC(C)(C)NC(=O)Cn1nc(C)nc1-c1ccccc1`, the INHIBITION is listed as -31.5%.
To `COC(=O)N1CCC(Oc2ccc(C(=O)NCCN(C)C)cc2Cl)CC1` belongs -56.4%.
Turning to `COc1ccc(-c2nc(CN3CC(n4cc(C)cn4)C3)no2)cc1`, the INHIBITION amounted to 90.1%.
For the molecule `CC(C)(C)c1n[nH]c(C2CN(C(=O)c3cc(C4CC4)on3)CCO2)n1` (centres undefined), the INHIBITION is reported as 35.5%.
As to `COC(=O)CC(C1=Cc2ccccc2OC1)c1oc(C)cc(=O)c1O` (centres undefined), the INHIBITION is recorded as 11.6%.
The value for `CN1CCC(N(C)C(=O)c2cnn(-c3ccccc3Br)c2N)CC1` was 27.3%.
In the case of `CCn1c(CN(C)Cc2csc(C)n2)nc2cc(F)ccc21`, the INHIBITION was determined as 45.2%.
